{"source": "PubChem BioAssay (NCI)", "test_in_all_cases": "NCI-60 one-dose screen, 48 h (100 = growth as untreated, 0 = no growth, -100 = all killed)", "details_in_all_cases": "10 µM unless noted", "key": {"[1]": {"test_system": "NCI-H226 lung"}, "[2]": {"test_system": "NCI-H322M lung"}, "[3]": {"test_system": "HOP-62 NSCLC"}, "[4]": {"test_system": "NCI-H460 lung"}, "[5]": {"test_system": "HOP-92 NSCLC"}, "[6]": {"test_system": "NCI-H522 lung"}, "[7]": {"test_system": "A549/ATCC NSCLC"}, "[8]": {"test_system": "786-0 renal"}, "[9]": {"test_system": "COLO 205 colon"}, "[10]": {"test_system": "NCI-H23 lung"}}, "note": "The panel holds about 83,000 compounds, 20% with a hit somewhere; the sample as a whole holds those more often.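 Values shown are percent growth following 48 h exposure of cells in 96-well plates to a single concentration of compound; below 10 was considered active.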 Unmarked numbers belong to inactive results. Calls of active or inactive are those of the source."}
{"smiles": "NC(=O)CN1C(=O)c2ccccc2C1=O", "values": [{"measurement": "growth", "setting": "[1]", "value": 101, "unit": "%"}, {"measurement": "growth", "setting": "[2]", "value": 99.1, "unit": "%"}, {"measurement": "growth", "setting": "[3]", "value": 101, "unit": "%"}, {"measurement": "growth", "setting": "[4]", "value": 106, "unit": "%"}, {"measurement": "growth", "setting": "[5]", "value": 96.7, "unit": "%"}, {"measurement": "growth", "setting": "[6]", "value": 88.3, "unit": "%"}, {"measurement": "growth", "setting": "[7]", "value": 103, "unit": "%"}, {"measurement": "growth", "setting": "[8]", "value": 102, "unit": "%"}, {"measurement": "growth", "setting": "[9]", "value": 110, "unit": "%"}]}
{"smiles": "COc1ccc2c(c1)C1(C(=O)N2)C(C#N)=C(c2ccccc2)Nc2c1c(-c1ccccc1)nn2-c1ccccc1", "note": "(configuration not stated)", "values": [{"measurement": "growth", "setting": "[10]", "value": 51.1, "unit": "%"}, {"measurement": "growth", "setting": "[1]", "value": 101, "unit": "%"}, {"measurement": "growth", "setting": "[3]", "value": 66.9, "unit": "%"}, {"measurement": "growth", "setting": "[4]", "value": "-26.1% (active)"}, {"measurement": "growth", "setting": "[5]", "value": 55.6, "unit": "%"}, {"measurement": "growth", "setting": "[6]", "value": 85.9, "unit": "%"}, {"measurement": "growth", "setting": "[7]", "value": 36.3, "unit": "%"}, {"measurement": "growth", "setting": "[8]", "value": 62.4, "unit": "%"}, {"measurement": "growth", "setting": "[9]", "value": 60.1, "unit": "%"}]}
{"smiles": "Cc1nn(-c2ccc(-c3ccc(OC(F)(F)F)cc3)cc2)c2nc(-c3ccccc3)nc(N)c12", "values": [{"measurement": "growth", "setting": "[10]", "value": 97.7, "unit": "%"}, {"measurement": "growth", "setting": "[1]", "value": 88.4, "unit": "%"}, {"measurement": "growth", "setting": "[3]", "value": 95.8, "unit": "%"}, {"measurement": "growth", "setting": "[4]", "value": 83.2, "unit": "%"}, {"measurement": "growth", "setting": "[5]", "value": 66.4, "unit": "%"}, {"measurement": "growth", "setting": "[6]", "value": 83.7, "unit": "%"}, {"measurement": "growth", "setting": "[7]", "value": 85.2, "unit": "%"}, {"measurement": "growth", "setting": "[8]", "value": 93.8, "unit": "%"}, {"measurement": "growth", "setting": "[9]", "value": 121, "unit": "%"}]}
{"smiles": "COC(=O)/C=C1\\SC(=Nc2ccc(C(F)(F)F)cc2)N(CCc2c[nH]c3ccccc23)C1=O", "values": [{"measurement": "growth", "setting": "[10]", "value": "-4.71% (active)"}, {"measurement": "growth", "setting": "[1]", "value": "-62.7% (active)"}, {"measurement": "growth", "setting": "[3]", "value": "-64.2% (active)"}, {"measurement": "growth", "setting": "[5]", "value": "-48.7% (active)"}, {"measurement": "growth", "setting": "[6]", "value": "-65% (active)"}, {"measurement": "growth", "setting": "[7]", "value": "3.32% (active)"}, {"measurement": "growth", "setting": "[8]", "value": "-74.1% (active)"}, {"measurement": "growth", "setting": "[9]", "value": "-62.9% (active)"}]}
{"smiles": "OCCNc1nc(NCCO)nc(Nc2ccc(C3=NN(c4cc(Cl)cc(Cl)c4)C(c4ccccc4)C3)cc2)n1", "note": "(configuration not stated)", "values": [{"measurement": "growth", "setting": "[10]", "value": 50.1, "unit": "%"}, {"measurement": "growth", "setting": "[1]", "value": 96.2, "unit": "%"}, {"measurement": "growth", "setting": "[3]", "value": 29.1, "unit": "%"}, {"measurement": "growth", "setting": "[4]", "value": 23.7, "unit": "%"}, {"measurement": "growth", "setting": "[5]", "value": 72.1, "unit": "%"}, {"measurement": "growth", "setting": "[6]", "value": 48.1, "unit": "%"}, {"measurement": "growth", "setting": "[7]", "value": 35.9, "unit": "%"}, {"measurement": "growth", "setting": "[8]", "value": 40.3, "unit": "%"}, {"measurement": "growth", "setting": "[9]", "value": 34.4, "unit": "%"}]}
{"smiles": "CCCCC(=O)Nc1c(C(=O)Nc2ccccc2)sc2nc3c(cc12)C(OC(=O)CCCC)CCC3", "note": "(configuration not stated)", "values": [{"measurement": "growth", "setting": "[10]", "value": 95.6, "unit": "%"}, {"measurement": "growth", "setting": "[1]", "value": 92.6, "unit": "%"}, {"measurement": "growth", "setting": "[3]", "value": 101, "unit": "%"}, {"measurement": "growth", "setting": "[5]", "value": 84.4, "unit": "%"}, {"measurement": "growth", "setting": "[6]", "value": 77, "unit": "%"}, {"measurement": "growth", "setting": "[7]", "value": 105, "unit": "%"}, {"measurement": "growth", "setting": "[8]", "value": 84.1, "unit": "%"}, {"measurement": "growth", "setting": "[9]", "value": 90.3, "unit": "%"}]}
{"smiles": "N#CCNc1ccc(C(=O)O)cc1", "values": [{"measurement": "growth", "setting": "[10]", "value": 101, "unit": "%"}, {"measurement": "growth", "setting": "[1]", "value": 95.3, "unit": "%"}, {"measurement": "growth", "setting": "[3]", "value": 98.3, "unit": "%"}, {"measurement": "growth", "setting": "[4]", "value": 103, "unit": "%"}, {"measurement": "growth", "setting": "[5]", "value": 94, "unit": "%"}, {"measurement": "growth", "setting": "[6]", "value": 90.4, "unit": "%"}, {"measurement": "growth", "setting": "[7]", "value": 87, "unit": "%"}, {"measurement": "growth", "setting": "[8]", "value": 104, "unit": "%"}, {"measurement": "growth", "setting": "[9]", "value": 110, "unit": "%"}]}
{"smiles": "NC[C@@H]1CCN(c2cc3c(cc2F)c(=O)n(N)c(=O)n3Cc2ccc(-c3ccccc3)cc2)C1", "values": [{"measurement": "growth", "setting": "[10]", "value": 87.2, "unit": "%"}, {"measurement": "growth", "setting": "[1]", "value": 91.1, "unit": "%"}, {"measurement": "growth", "setting": "[3]", "value": 77.4, "unit": "%"}, {"measurement": "growth", "setting": "[4]", "value": 99.7, "unit": "%"}, {"measurement": "growth", "setting": "[5]", "value": 73.6, "unit": "%"}, {"measurement": "growth", "setting": "[6]", "value": 68.8, "unit": "%"}, {"measurement": "growth", "setting": "[7]", "value": 89.6, "unit": "%"}, {"measurement": "growth", "setting": "[8]", "value": 66.2, "unit": "%"}, {"measurement": "growth", "setting": "[9]", "value": 88.6, "unit": "%"}]}
{"smiles": "CC(=O)Nc1nc2c(c(N)c1C#N)C(c1cccc(Cl)c1)C1=C(CCCC1=O)N2c1sc2c(c1C#N)CCCC2", "note": "(configuration not stated)", "values": [{"measurement": "growth", "setting": "[1]", "value": 55.5, "unit": "%"}, {"measurement": "growth", "setting": "[3]", "value": 67.3, "unit": "%"}, {"measurement": "growth", "setting": "[4]", "value": 53.1, "unit": "%"}, {"measurement": "growth", "setting": "[5]", "value": 40.1, "unit": "%"}, {"measurement": "growth", "setting": "[6]", "value": 21.3, "unit": "%"}, {"measurement": "growth", "setting": "[7]", "value": 32.8, "unit": "%"}, {"measurement": "growth", "setting": "[8]", "value": 57.6, "unit": "%"}, {"measurement": "growth", "setting": "[9]", "value": 59.6, "unit": "%"}]}
{"smiles": "CCCCOc1nc2ccc(C)cc2cc1/C=C/C(=O)/C=C/c1ccc2c(c1)OCO2", "values": [{"measurement": "growth", "setting": "[1]", "value": 96.3, "unit": "%"}, {"measurement": "growth", "setting": "[2]", "value": 88, "unit": "%"}, {"measurement": "growth", "setting": "[3]", "value": 112, "unit": "%"}, {"measurement": "growth", "setting": "[5]", "value": 80.6, "unit": "%"}, {"measurement": "growth", "setting": "[6]", "value": 60.6, "unit": "%"}, {"measurement": "growth", "setting": "[7]", "value": 78.3, "unit": "%"}, {"measurement": "growth", "setting": "[8]", "value": 97.9, "unit": "%"}, {"measurement": "growth", "setting": "[9]", "value": 123, "unit": "%"}]}
{"smiles": "CN1CC=C(c2cc(NC(=O)Nc3ccc(Oc4ccnc(NC(=O)C5CC5)c4)c(F)c3)cc(C(F)(F)F)c2)CC1", "values": [{"measurement": "growth", "setting": "[1]", "value": "4.49% (active)"}, {"measurement": "growth", "setting": "[2]", "value": "7.64% (active)"}, {"measurement": "growth", "setting": "[3]", "value": "-13.2% (active)"}, {"measurement": "growth", "setting": "[4]", "value": "-5.88% (active)"}, {"measurement": "growth", "setting": "[5]", "value": "-17% (active)"}, {"measurement": "growth", "setting": "[6]", "value": "-49.8% (active)"}, {"measurement": "growth", "setting": "[7]", "value": "-6.76% (active)"}, {"measurement": "growth", "setting": "[8]", "value": "-6.75% (active)"}, {"measurement": "growth", "setting": "[9]", "value": "-26.2% (active)"}]}
{"smiles": "O=C(O)c1ccc(-n2cc(/C=N/Nc3ccc(Cl)cc3Cl)c(-c3ccccc3)n2)cc1", "values": [{"measurement": "growth", "setting": "[1]", "value": 88.6, "unit": "%"}, {"measurement": "growth", "setting": "[2]", "value": 103, "unit": "%"}, {"measurement": "growth", "setting": "[3]", "value": 92.2, "unit": "%"}, {"measurement": "growth", "setting": "[4]", "value": 102, "unit": "%"}, {"measurement": "growth", "setting": "[5]", "value": 106, "unit": "%"}, {"measurement": "growth", "setting": "[6]", "value": 78, "unit": "%"}, {"measurement": "growth", "setting": "[7]", "value": 97.1, "unit": "%"}, {"measurement": "growth", "setting": "[8]", "value": 97.5, "unit": "%"}, {"measurement": "growth", "setting": "[9]", "value": 96.7, "unit": "%"}]}
{"smiles": "O=c1[nH]nc(-c2ccc(Br)cc2)c2sc(NC(=S)Nc3ccc(Cl)cc3)nc12", "values": [{"measurement": "growth", "setting": "[1]", "value": 94.4, "unit": "%"}, {"measurement": "growth", "setting": "[2]", "value": 95.3, "unit": "%"}, {"measurement": "growth", "setting": "[3]", "value": 104, "unit": "%"}, {"measurement": "growth", "setting": "[4]", "value": 102, "unit": "%"}, {"measurement": "growth", "setting": "[5]", "value": 92.7, "unit": "%"}, {"measurement": "growth", "setting": "[6]", "value": 94.1, "unit": "%"}, {"measurement": "growth", "setting": "[7]", "value": 102, "unit": "%"}, {"measurement": "growth", "setting": "[8]", "value": 102, "unit": "%"}, {"measurement": "growth", "setting": "[9]", "value": 124, "unit": "%"}]}
{"smiles": "OCCNc1nc(NCCO)nc(Nc2ccc(C3=NN(c4cc(Cl)cc(Cl)c4)C(c4ccc(C(F)(F)F)cc4)C3)cc2)n1", "note": "(configuration not stated)", "values": [{"measurement": "growth", "setting": "[1]", "value": 80.2, "unit": "%"}, {"measurement": "growth", "setting": "[2]", "value": 49.1, "unit": "%"}, {"measurement": "growth", "setting": "[3]", "value": 32.5, "unit": "%"}, {"measurement": "growth", "setting": "[4]", "value": 14.8, "unit": "%"}, {"measurement": "growth", "setting": "[5]", "value": 65.8, "unit": "%"}, {"measurement": "growth", "setting": "[6]", "value": 61.2, "unit": "%"}, {"measurement": "growth", "setting": "[7]", "value": 32.9, "unit": "%"}, {"measurement": "growth", "setting": "[8]", "value": "2.27% (active)"}, {"measurement": "growth", "setting": "[9]", "value": 25.3, "unit": "%"}]}
